Inconclusive results are not listed. Activity calls are given as the source filed them. Calls follow the shape of the dose curve; as a rule, active = well fitted inhibition curve with a large enough effect; inconclusive = small, poorly fitted or top-dose-only effect; inactive = no such curve, though single readings can be large or run the other way.
Experiment: qHTS to identify inhibitors of the type 1 interferon - major histocompatibility complex class I in skeletal muscle: tertiary screen by RT-qPCR
Settings: C25cl48 human myoblasts, IFN-beta, HLA-B RT-qPCR, 24 h; series mostly up to 49.8 µM; activity change, negative = inhibition: at the top concentration
From the text: Assay Submitter (PI): Travis B. Kinder Ph.D. & James Inglese Ph.D. Assay Development and Screening Technology Laboratory (ADST) National Center for Advancing Translational Sciences (NCATS), Rockville, MD National Institute of Health (NIH), Bethesda, Maryland Idiopathic inflammatory myopathies, collectively referred to as myositis, are a group of rare autoimmune diseases characterized by skeletal muscle inflammation, weakness, and usually accompanied by systemic pathologies of the skin, lungs, or vasculature. Current immunosuppressive therapies and glucocorticoids are often not curative and are accompanied by harsh side effects, especially in children with juvenile myositis. We initiated a drug repurposing and development program to identify more targeted, less toxic therapeutics to treat myositis. Although its cause is not known, muscle from a subset of patients have an abundance of the inflammatory type 1 interferon (IFN) and a down-stream product major histocompatibility complex class I (MHC class I), which are both thought to contribute to damage and weakness. We conducted quantitative high throughput screening (qHTS) on 6,576 compounds (4,679 unique) through a series of cell-based assays to identify those that inhibit the IFN-stimulated expression of MHC class I in muscle precursor cells (myoblasts). The compound identification and evaluation strategy utilized a primary screen with reporter-tagged MHC class I in genome-engineered myoblasts, ATP content counter screen for viability, HLA-ABC immunofluorescence secondary screen, and HLA-B RT-qPCR tertiary screen. To determine if active compounds identified by qHTS in HLA-B HiBit reporter cells, and confirmed by HLA-ABC immunofluorescence, can inhibit the transcription of HLA-B mRNA, compounds were assayed by RT-qPCR. Briefly, 62 compounds identified from primary, counter, and secondary screening as inhibitory with minimal cytotoxicity were dispensed into 384-well plates using acoustic dispensing in a 6-point, 1:7 titration with a high final concentration of 10 uM. Normal immortalized human myoblasts C25cl48 were added to the plate with 4.0 ng/ml human IFN-beta for 24 hours, and cells were harvested and assayed by the Cells-to-Ct kit with TaqMan assays (Thermo Fisher).
PROTOCOL TABLE (as described by Inglese et al., 2007) SEQUENCE No. (e.g., 1, 2, 3, etc.); […] (e.g., Cells, Incubation, Reagent, etc.); VALUE; DESCRIPTION 0; Compounds; 150 nl; Follow-up compounds dispensed at 150 nl/well with Labcyte Echo 655 acoustic dispenser into one Corning white/clear bottom, high base TC 384-well plates (3765) 1a; Cells; 30 uL; Using a p200 manual pipette, seed 780 cells/well into 1 plate in 30 ul/well of iHSKM growth medium without dexamethasone into columns wells A1-A6. […]

Structure (SMILES)	Potency	activity change, negative = inhibition
C[C@@]12O[C@@H](C[C@]1(O)CO)n1c3ccccc3c3c4c(c5c6ccccc6n2c5c31)CNC4=O	2600 nM (active)	
CC(=O)c1cnc2ccc(-c3cc(Cl)c(O)c(Cl)c3)nc2c1NC1CCC(CN(C)C)CC1 (configuration not stated)	116 nM (active)	
C=CCNC1=C2C[C@@H](C)C[C@H](OC)[C@H](O)[C@@H](C)/C=C(\C)[C@H](OC(N)=O)[C@@H](OC)/C=C\C=C(/C)C(=O)NC(=CC1=O)C2=O		-32.6% (inactive)
CN1CCN(Cc2ccc(NC(=O)Nc3ccc(Oc4cc(NC(=O)C5CC5)ncn4)cc3)cc2C(F)(F)F)CC1	146 nM (active)	
CC(=O)OCC(=O)[C@@]12OC(C)(C)O[C@@H]1C[C@H]1[C@@H]3C[C@H](F)C4=CC(=O)C=C[C@]4(C)[C@@]3(F)[C@@H](O)C[C@@]12C		-29.4% (inactive)
C[C@H]1C[C@@H]2[C@H]([C@@H](O)C[C@@]3(C)[C@H]2CC[C@]3(O)C(=O)CO)[C@@]2(C)C=CC(=O)C=C12		-18% (inactive)
N#CCC1(n2cc(-c3ncnc4[nH]ccc34)cn2)CN(C2CCN(C(=O)c3ccnc(C(F)(F)F)c3F)CC2)C1	3680 nM (active)	
N#CC[C@H](C1CCCC1)n1cc(-c2ncnc3[nH]ccc23)cn1	1640 nM (active)	
Cc1ncsc1-c1ccc([C@H](C)NC(=O)[C@@H]2C[C@@H](O)CN2C(=O)[C@@H](NC(=O)COCCCOCCNC(=O)C[C@@H]2N=C(c3ccc(Cl)cc3)c3c(sc(C)c3C)-n3c(C)nnc32)C(C)(C)C)cc1		-104% (inactive)
CN1CCN(c2cccc(Nc3nc4c(-c5ccc(S(C)(=O)=O)cc5)cccn4n3)c2)CC1	8230 nM (active)	
O=C(/C=C/c1ccc(CN(CCO)CCc2c[nH]c3ccccc23)cc1)NO	116 nM (active)	
CS[C@H]1SC[C@@H]2C(=O)N(C)[C@H](C(C)C)C(=O)OC[C@H](NC(=O)c3cnc4ccccc4n3)C(=O)N[C@H](C)C(=O)N(C)[C@H]1C(=O)N(C)[C@H](C(C)C)C(=O)OC[C@H](NC(=O)c1cnc3ccccc3n1)C(=O)N[C@H](C)C(=O)N2C		-135% (inactive)
NC(=O)c1cnc2[nH]ccc2c1NC1C2CC3C[C@H]1CC(O)(C3)C2 (some centres not stated)	1640 nM (active)	
Cc1cc(O)c(-c2ccc([C@@H](C)CN(C)C)cc2)c2c1[nH]c(=O)c1sccc12	51.9 nM (active)	
O=C(Nc1nc2cccc(-c3ccc(CN4CCS(=O)(=O)CC4)cc3)n2n1)C1CC1	18400 nM (active)	
CC1=C(CO)C(=O)O[C@@H]([C@@H](C)[C@H]2CC[C@H]3[C@@H]4C[C@H]5O[C@]56[C@@H](O)C=CC(=O)[C@]6(C)[C@H]4CC[C@]23C)C1	1300 nM (active)	
N#CCNC(=O)c1ccc(-c2ccnc(Nc3ccc(N4CCOCC4)cc3)n2)cc1	23200 nM (active)	
OCCCNc1cc(-c2ccnc(Nc3cccc(Cl)c3)n2)ccn1	116 nM (active)	
COc1cccc2c1C(=O)c1c(O)c3c(c(O)c1C2=O)C[C@@](O)(/C(CO)=N/NC(=O)CCCCCN1C(=O)C=CC1=O)C[C@@H]3O[C@H]1C[C@H](N)[C@H](O)[C@H](C)O1	4630 nM (active)	

Structure (SMILES)	Potency	activity change, negative = inhibition
Cc1[nH]c2ccccc2c1CCNCc1ccc(/C=C/C(=O)NO)cc1	29.2 nM (active)	
COc1cccc2c1C(=O)c1c(O)c3c(c(O)c1C2=O)C[C@@](O)(C(=O)CO)C[C@@H]3O[C@H]1C[C@H](N)[C@H](O)[C@H](C)O1	1040 nM (active)	
C[C@]12C=CC(=O)C=C1CC[C@@H]1[C@@H]2[C@@H](O)C[C@@]2(C)[C@H]1CC[C@]2(O)C(=O)CO		-28.8% (inactive)
Cc1cc(Nc2cc(NC(=O)c3c(Cl)cccc3Cl)ccn2)nc(N)n1	4630 nM (active)	
CCS(=O)(=O)N1CCN(c2ccc(Nc3ncc(C(N)=O)c(NC4CC4)n3)cc2)CC1	5830 nM (active)	
CC(C)C[C@H](NC(=O)[C@H](CCc1ccccc1)NC(=O)CN1CCOCC1)C(=O)N[C@@H](Cc1ccccc1)C(=O)N[C@@H](CC(C)C)C(=O)[C@@]1(C)CO1	1840 nM (active)	
COc1ccc(-c2nc(N3CCOCC3)c3sc(CN(C)c4ncc(C(=O)NO)cn4)cc3n2)cn1	23.2 nM (active)	
c1cc(Nc2cc(C3CC3)[nH]n2)nc(Nc2ccc3nc[nH]c3c2)n1	654 nM (active)	
Cc1ccc(-c2ncn(-c3ccc(Nc4nccc(-c5cccc(N6CCOCC6)c5)n4)cc3)n2)cn1	1460 nM (active)	
CCN(CC)Cc1ccc2cc(COC(=O)Nc3ccc(C(=O)NO)cc3)ccc2c1	4130 nM (active)	
C=C1C(=O)O[C@@H]2[C@H]3O[C@]3(C)CCC=C(C)CC[C@@H]12	16400 nM (active)	
NC(=O)Nc1sc(-c2ccc(F)cc2)cc1C(N)=O	10400 nM (active)	
OC1CCC(Oc2cccc3cnc(Nc4ccc5nc[nH]c5c4)nc23)CC1 (configuration not stated)	654 nM (active)	
Cc1cc(Nc2nc(N[C@@H](C)c3ncc(F)cn3)ncc2Cl)n[nH]1	4130 nM (active)	
CC(=O)c1ccc2c(c1)c1cc(C(C)=O)ccc1n2CCNC(C)C	1840 nM (active)	
Cc1ccc(NC(=O)NCc2ccc3c(c2)CN(C2CCC(=O)NC2=O)C3=O)cc1Cl (configuration not stated)		-1.86% (inactive)
Cc1ccc([N+](=O)[O-])cc1S(=O)(=O)N(C)/N=C/c1cnc2ccc(Br)cn12	232 nM (active)	
Cc1nc(Nc2n[nH]c3c2CN(C(=O)N[C@H](CN(C)C)c2ccccc2)C3(C)C)c2sccc2n1	1840 nM (active)	

Source: PubChem BioAssay AID1347415 (National Center for Advancing Translational Sciences (NCATS), 2020)
